Reference: PubChem BioAssay AID1159580 (chemical genetic matrix, 2015)
Several values for one entry are separate records, joined by “and”; a condition that tells them apart may be missing. Equal entries are not always repeated. Hit rate of the full screen: of about 5,500 compounds, about 2,000 (36%) were called active. Roughly 18% stayed inconclusive and do not appear here. No stated cut-off is given here; in the data, active means normalized growth mostly below about 0.91 (no sharp cut-off); inconclusive means no clear call, values can overlap the other calls; inactive means mostly above about 0.92. Some of the results follow.

Experiment: chemical genetic growth profiling, strain panel (AID 1159580);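 further: tested at 20 µM; growth read once vehicle control cultures reached saturation at 30 °C; 1 = growth at the plate median or of vehicle wells; lower values mean less growth of the strain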
Conditions: S. cerevisiae deletion strains, growth OD

Measured: normalized growth

CN[C@@H]1[C@@H](O[C@H]2O[C@H](CO)[C@@H](N)[C@H](O)[C@H]2O)O[C@H]2C[C@@H](N)[C@H](O[C@H]3[C@H](O)[C@@H](O)[C@H](N)C[C@@H]3N)O[C@@H]2[C@@H]1O
inactive: locus YAL013W, strain DEP1, hits give low values 1.01 | locus YAL021C, strain ccr4, hits give low values 1.01 | locus YAL026C, strain drs2, hits give low values 0.995 | locus YAL030W, strain snc1, hits give low values 1.01 | locus YBL061C, strain skt5, hits give low values 1 | locus YBR009C, strain hhf1, hits give low values 1.01 | locus YBR021W, strain FUR4, hits give low values 1.01 | locus YBR023C, strain chs3, hits give low values 1.01 | locus YBR171W, strain sec66, hits give low values 1.01 | locus YBR229C, strain ROT2, hits give low values 1.02 | locus YBR231C, strain swc5, hits give low values 1.02 | locus YBR279W, strain paf1, hits give low values 1 | locus YCL011C, strain gbp2, hits give low values 1.01 | locus YCL016C, strain dcc1, hits give low values 0.994 | locus YCL029C, strain bik1, hits give low values 1.01 | locus YCL069W, strain vba3, hits give low values 1.02 | locus YCR088W, strain abp1, hits give low values 1.01 | locus YDL005C, strain med2, hits give low values 0.995 | locus YDL035C, strain GPR1, hits give low values 1.03 | locus YDL074C, strain BRE1, hits give low values 0.984 | locus YDL101C, strain DUN1, hits give low values 1 | locus YDL134C, strain PPH21, hits give low values 0.999 | locus YDL185W, strain tfp1, hits give low values 0.992 | locus YDL192W, strain arf1, hits give low values 1.01 | locus YDR001C, strain nth1, hits give low values 1.01 | locus YDR069C, strain doa4, hits give low values 1.03 | locus YDR101C, strain arx1, hits give low values 1.01 | locus YDR150W, strain NUM1, hits give low values 1.01 | locus YDR159W, strain sac3, hits give low values 1.02 | locus YDR162C, strain NBP2, hits give low values 1 | locus YDR195W, strain ref2 1.01 | locus YDR297W, strain sur2, hits give low values 1.01 | locus YDR318W, strain mcm21, hits give low values 1.03 | locus YDR334W, strain swr1, hits give low values 0.993 | locus YDR335W, strain msn5, hits give low values 1.01 | locus YDR388W, hits give low values 1.02 | locus YDR392W, strain spt3, hits give low values 0.921 | locus YDR502C, strain sam2, hits give low values 0.982 | locus YEL003W, strain gim4, hits give low values 1 | locus YEL037C, strain rad23, hits give low values 1 | locus YEL061C, strain CIN8 (second series), hits give low values 0.999 | locus YEL061C, strain CIN8, hits give low values 1.01 | locus YER015W, strain faa2, hits give low values 1.02 | locus YER016W, strain bim1, hits give low values 1.01 | locus YER110C, hits give low values 1.01 | locus YER111C, strain swi4, hits give low values 1.01 | locus YER155C, strain BEM2 (second series), hits give low values 0.936 | locus YER155C, strain BEM2, hits give low values 1.01 | locus YER167W, strain BCK2, hits give low values 1.03 | locus YFR010W, strain ubp6, hits give low values 1.02 | locus YGL078C, strain dbp3, hits give low values 1 | locus YGL086W, strain mad1, hits give low values 1.01 | locus YGL167C, strain pmr1, hits give low values 1.01 | locus YGL173C, strain kem1, hits give low values 1.01 | locus YGL227W, strain vid30, hits give low values 0.998 | locus YGL240W, strain doc1, hits give low values 1.01 | locus YGL248W, strain PDE1, hits give low values 1 | locus YGL253W, strain hxk2, hits give low values 1 | locus YGR078C, strain PAC10, hits give low values 0.99 | locus YGR135W, strain pre9, hits give low values 0.978 | locus YGR229C, strain SMI1, hits give low values 1.01 | locus YGR252W, strain gcn5, hits give low values 0.989 | locus YHR013C, strain ard1, hits give low values 1.07 | locus YHR027C, strain rpn1, hits give low values 1 | locus YHR030C, strain SLT2, hits give low values 1.01 and 0.961 | locus YHR079C, strain IRE1 (second series), hits give low values 0.998 | locus YHR079C, strain IRE1, hits give low values 0.962 | locus YHR094C, strain hxt1, hits give low values 1.01 | locus YHR129C, strain ARP1, hits give low values 1.01 | locus YHR142W, strain chs7, hits give low values 0.977 | locus YHR200W, strain rpn10, hits give low values 1 | locus YIL066C, strain RNR3, hits give low values 1.01 | locus YIL073C, strain SPO22, hits give low values 1.04 | locus YIL125W, strain kgd1, hits give low values 1 | locus YIR030C, strain dcg1, hits give low values 1 | locus YJL092W, strain hpr5, hits give low values 1.01 | locus YJL095W, strain BCK1 (second series), hits give low values 1.01 | locus YJL095W, strain BCK1, hits give low values 0.987 and 0.964 | locus YJL115W, strain asf1, hits give low values 0.991 | locus YJL129C, strain trk1, hits give low values 1.01 | locus YJL134W, strain LCB3, hits give low values 1.01 | locus YJL154C, strain vps35, hits give low values 1.01 | locus YJL164C, strain tpk1, hits give low values 0.975 | locus YJL166W, strain qcr8, hits give low values 1.03 | locus YJL168C, strain set2, hits give low values 1 | locus YJL187C, strain SWE1 (second series), hits give low values 0.995 | locus YJL187C, strain SWE1, hits give low values 1.01 | locus YJR043C, strain POL32, hits give low values 1.03 | locus YJR066W, strain TOR1, hits give low values 0.911 | locus YJR075W, strain HOC1, hits give low values 0.977
active: locus YDR137W, strain rgp1, hits give low values 0.702
